Compounds without any hit were thinned out: in the full panel of roughly 79,000, 15% have a hit. Activity calls are given as the source filed them. Cut-off read from the data, not from the text of the source: active = growth inhibition above about 70%; inactive = the rest.
What was measured:
[1] = NCI Yeast Anticancer Drug Screen. Data for the rad52 strain (AID 147);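 note: 0% = growth of vehicle-treated control cultures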; details: S. cerevisiae rad52 mutant growth inhibition, stronger effect = higher value
How it was run: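 Screen used a yeast mutant impaired in DNA repair. After compound exposure, growth was measured. Values reflect inhibition compared with vehicle-treated cells.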

[2] = NCI Yeast Anticancer Drug Screen. Data for the wt1 strain (AID 149);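 note: 0% = growth of vehicle-treated wt1 cultures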; details: S. cerevisiae wt1 strain (SPY 50644) growth inhibition, stronger effect = higher value
How it was run: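 Measured: growth of wt1 yeast under compound versus vehicle treatment, reported as inhibition.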

[3] = NCI Yeast Anticancer Drug Screen. Data for the rad50EPP+ strain (AID 151);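 note: 0% = growth of vehicle-treated control cultures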; details: S. cerevisiae rad50 mutant strain, stronger effect = higher value
How it was run: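 Exposing the rad50EPP+ strain to each compound, growth was compared with vehicle-only cultures to give inhibition.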

[4] = NCI Yeast Anticancer Drug Screen. Data for the mgt1 strain (AID 153); details: S. cerevisiae mgt1 mutant growth inhibition, stronger effect = higher value
How it was run: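 Genetically defined yeast (mgt1) treated with compound; inhibition of growth expressed against vehicle-treated controls.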

[5] = NCI Yeast Anticancer Drug Screen. Data for the rad50 strain (AID 155);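 note: 0% = growth of vehicle-only cultures of the same strain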; details: S. cerevisiae rad50 strain growth inhibition, stronger effect = higher value
How it was run: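 Growth of the mutant yeast was measured after compound exposure and referenced to vehicle-treated cultures.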

[6] = NCI Yeast Anticancer Drug Screen. Data for the mec2-1 strain (AID 157); details: S. cerevisiae mec2-1 strain, stronger effect = higher value
How it was run: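 Readout is yeast growth inhibition, normalised to vehicle-treated controls, in the mec2-1 strain exposed to compound.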

[7] = NCI Yeast Anticancer Drug Screen. Data for the rad14 strain (AID 159);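 note: 0% = growth of vehicle-treated control cultures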; details: S. cerevisiae rad14 strain growth inhibition, stronger effect = higher value
How it was run: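 Here, inhibition of yeast growth was measured after compound exposure, using a strain with a genetic defect in DNA damage repair and vehicle-treated cultures as the reference.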

[8] = NCI Yeast Anticancer Drug Screen. Data for the sgs1 mgt1 strain (AID 161);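 note: 0% = growth of cultures given vehicle only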; details: S. cerevisiae sgs1 mgt1 strain, stronger effect = higher value
How it was run: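 This yeast growth screen uses a strain with defined DNA-repair lesions; compound-treated growth is compared with vehicle-treated growth.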

[9] = NCI Yeast Anticancer Drug Screen. Data for the CLN2oe strain (AID 163);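 note: 0% = growth of vehicle-only control cultures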; details: S. cerevisiae CLN2oe strain, stronger effect = higher value
How it was run: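 Values reflect how much compound exposure reduced yeast growth, referenced to vehicle-exposed cells. Assay organism is a strain with a defined genetic change affecting cell-cycle control.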

[10] = NCI Yeast Anticancer Drug Screen. Data for the cln2 rad14 strain (AID 165);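 note: 0% = growth equal to vehicle treated cultures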; details: S. cerevisiae cln2 rad14 strain, stronger effect = higher value
How it was run: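 Relative to vehicle controls, growth inhibition of compound-treated cln2 rad14 yeast was recorded.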

[11] = NCI Yeast Anticancer Drug Screen. Data for the bub3 strain (AID 167); details: S. cerevisiae bub3 mutant strain, stronger effect = higher value
How it was run: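 Whole-cell yeast assay. The mutant strain was incubated with compounds, and growth inhibition was determined by comparison with vehicle-treated cells.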

[12] = NCI Yeast Anticancer Drug Screen. Data for the wt2 strain (AID 169);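 note: 0% = growth of vehicle-treated yeast cultures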; details: S. cerevisiae wt2 strain growth inhibition, stronger effect = higher value
How it was run: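 Values express reduction in yeast growth under compound treatment, referenced to vehicle-treated cells.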

[13] = NCI Yeast Anticancer Drug Screen. Data for the mlh1 strain (AID 171);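 note: 0% = growth of vehicle-treated control cultures of the same strain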; details: S. cerevisiae mlh1 strain growth inhibition, stronger effect = higher value
How it was run: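 Steps: expose the defined-mutant yeast strain to compound; expose a parallel culture to vehicle; measure growth; express compound effect as inhibition relative to the vehicle culture.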

[14] = NCI Yeast Anticancer Drug Screen. Data for the sgs1 strain (AID 173);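 note: 0% = growth of vehicle-only control cultures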; details: S. cerevisiae sgs1 mutant, stronger effect = higher value
How it was run: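 Treat defined-mutant yeast with compound; measure growth; calculate inhibition relative to vehicle-treated cells.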

[15] = NCI Yeast Anticancer Drug Screen. Data for the mlh1 rad18 strain (AID 175); details: S. cerevisiae mlh1 rad18 strain growth inhibition, stronger effect = higher value
How it was run: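 Test agents were incubated with a yeast strain of defined genotype (DNA damage repair defect). Inhibition of growth was derived by comparison with vehicle-exposed cultures.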

[16] = NCI Yeast Anticancer Drug Screen. Data for the rad18 strain (AID 177); details: S. cerevisiae rad18 mutant growth inhibition, stronger effect = higher value
How it was run: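 A genetically defined yeast mutant impaired in DNA damage repair was treated with test compounds, then its growth was measured against cultures receiving vehicle alone.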

[17] = at 5.0 µM (retest, dose inferred, filed as 0.5)
[18] = at 50.0 µM (retest, dose inferred, filed as 5.0)

Measured: growth inhibition

CCOC(=O)c1[nH]cc(C)c1-c1cccn1-c1ccc(Cl)cc1[N+](=O)[O-]
active: [1]; at 100.0 µM 89% | [2]; at 100.0 µM 80% | [4]; at 100.0 µM 96% | [5]; at 100.0 µM 90% | [6]; at 100.0 µM 85% | [7]; at 100.0 µM 90% | [8]; [18] 87% | [9]; at 100.0 µM 92% | [11]; at 100.0 µM 91% | [12]; at 33.0 µM 84% | [12]; at 100.0 µM 93% | [13]; at 100.0 µM 96% | [14]; at 100.0 µM 95% | [16]; at 100.0 µM 89%
inactive: [1]; at 1.2 µM 13% | [1]; at 3.7 µM 19% | [1]; at 11.0 µM 27% | [1]; at 33.0 µM 25% | [2]; at 1.2 µM 16% | [2]; at 3.7 µM 6% | [2]; at 11.0 µM 16% | [2]; at 33.0 µM 12% | [3]; at 1.2 µM 22% | [3]; at 3.7 µM 30% | [3]; at 11.0 µM 32% | [3]; at 33.0 µM 32% | [3]; at 100.0 µM 55% | [4]; at 1.2 µM 3% | [4]; at 3.7 µM 17% | [4]; at 11.0 µM 20% | [4]; at 33.0 µM 48% | [5]; at 1.2 µM 1% | [5]; at 3.7 µM 8% | [5]; [17] 13% | [5]; at 11.0 µM 14% | [5]; at 33.0 µM 19% | [5]; [18] 43% | [5]; at 50.0 µM 32.5% | [6]; at 1.2 µM 4% | [6]; at 3.7 µM 15% | [6]; [17] 3% | [6]; at 11.0 µM -7% | [6]; at 33.0 µM 14% | [6]; [18] 48% | [6]; at 50.0 µM 46.1% | [7]; at 1.2 µM 21% | [7]; at 3.7 µM 15% | [7]; at 11.0 µM 16% | [7]; at 33.0 µM 31% | [8]; [17] 8% | [8]; at 50.0 µM 64.1% | [9]; at 1.2 µM -7% | [9]; at 3.7 µM -16% | [9]; at 11.0 µM -4% | [9]; at 33.0 µM -5% | [10]; [17] 11% | [10]; [18] 67% | [10]; at 50.0 µM 21.3% | [11]; at 1.2 µM 15% | [11]; at 3.7 µM 13% | [11]; [17] 9% | [11]; at 11.0 µM 12% | [11]; at 33.0 µM 32% | [11]; [18] 68% | [11]; at 50.0 µM 28.8% | [12]; at 1.2 µM -20% | [12]; at 3.7 µM -23% | [12]; at 11.0 µM -17% | [13]; at 1.2 µM 17% | [13]; at 3.7 µM 22% | [13]; at 11.0 µM 27% | [13]; at 33.0 µM 55% | [14]; at 1.2 µM 17% | [14]; at 3.7 µM 22% | [14]; at 11.0 µM 21% | [14]; at 33.0 µM 49% | [15]; [17] 11% | [15]; [18] 65% | [15]; at 50.0 µM 39.7% | [16]; at 1.2 µM 23% | [16]; at 3.7 µM 6% | [16]; at 11.0 µM 7% | [16]; at 33.0 µM 25%

CCc1cc(O)c(Cl)c(C)c1Cl
inactive: [1]; at 1.2 µM -5% | [1]; at 3.7 µM 6% | [1]; at 11.0 µM -8% | [1]; at 33.0 µM 14% | [2]; at 1.2 µM 7% | [2]; at 3.7 µM 21% | [2]; at 11.0 µM 14% | [2]; at 33.0 µM 20% | [3]; at 1.2 µM -12% | [3]; at 3.7 µM 0% | [3]; at 11.0 µM -13% | [3]; at 33.0 µM 40% | [4]; at 1.2 µM 14% | [4]; at 3.7 µM 3% | [4]; at 11.0 µM 28% | [5]; at 1.2 µM -29% | [5]; at 3.7 µM -19% | [5]; [17] 42% | [5]; at 11.0 µM -31% | [5]; at 33.0 µM 43% | [5]; at 50.0 µM 29.6% | [6]; at 1.2 µM -8% | [6]; at 3.7 µM -5% | [6]; [17] 44% | [6]; at 11.0 µM -13% | [6]; at 33.0 µM 3% | [6]; at 50.0 µM 34.9% | [7]; at 1.2 µM 9% | [7]; at 3.7 µM -5% | [7]; at 11.0 µM -8% | [7]; at 33.0 µM 34% | [8]; [17] -9% | [8]; [18] 33% | [8]; at 50.0 µM 45.5% | [9]; at 1.2 µM 18% | [9]; at 3.7 µM -21% | [9]; at 11.0 µM 1% | [9]; at 33.0 µM 28% | [10]; [17] 46% | [10]; at 50.0 µM 35% | [11]; at 1.2 µM -11% | [11]; at 3.7 µM 11% | [11]; [17] 21% | [11]; at 11.0 µM 5% | [11]; at 33.0 µM 31% | [11]; [18] 49% | [11]; at 50.0 µM 69.5% | [12]; at 1.2 µM -33% | [12]; at 3.7 µM -29% | [12]; at 11.0 µM -25% | [12]; at 33.0 µM 20% | [13]; at 1.2 µM 18% | [13]; at 3.7 µM 5% | [13]; at 11.0 µM 17% | [13]; at 33.0 µM 40% | [14]; at 1.2 µM -4% | [14]; at 3.7 µM 6% | [14]; at 11.0 µM 1% | [14]; at 33.0 µM 44% | [15]; [17] 48% | [15]; at 50.0 µM 13.9% | [16]; at 1.2 µM -14% | [16]; at 3.7 µM -30% | [16]; at 11.0 µM -40% | [16]; at 33.0 µM -27% | [16]; at 100.0 µM 63%
active: [1]; at 100.0 µM 75% | [2]; at 100.0 µM 87% | [3]; at 100.0 µM 90% | [4]; at 33.0 µM 73% | [4]; at 100.0 µM 96% | [5]; [18] 77% | [5]; at 100.0 µM 97% | [6]; [18] 86% | [6]; at 100.0 µM 73% | [7]; at 100.0 µM 90% | [9]; at 100.0 µM 71% | [10]; [18] 70% | [11]; at 100.0 µM 85% | [12]; at 100.0 µM 90% | [13]; at 100.0 µM 81% | [14]; at 100.0 µM 92% | [15]; [18] 93%

Source: PubChem BioAssay (NCI)
